16 compounds from PubChem BioAssay (Tox21) can be followed below.

Inconclusive results are not listed. Calls of active or inactive are those of the source. Calls follow the shape of the dose curve; as a rule, active = well fitted inhibition curve with a large enough effect in the repeat runs; inconclusive = weak or mixed curves; inactive = no such curve, though single readings can be large or run the other way.
% is scaled to controls: 0 for no effect and ±100 for the full control effect; potency is read from the fitted curve at half-maximal effect.

The nature of the test: qHTS assay to identify small molecule antagonists of the estrogen related receptor (ERR) signaling pathway from Tox21 library (AID 1224848). Also: nearly all actives have a fitted effect of over 50% in size. The following applies: ERR reporter cell line, luciferase antagonist mode, 18 h; series mostly up to 92.4 µM; activity, negative = inhibition: at the top concentration. The gist of the method: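 Antagonist-mode screen of the Tox21 10K library in an NTP-provided ERR reporter cell line; 18 h compound exposure at 37 C, luminescence measured with ONE-Glo.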
On the technique in general: In qHTS, concentration-response curves come from the screen itself.
`CCC1(CO)COCOC1`: the “activity, negative = inhibition” value was 12.5% (inactive).

For `C(=C\c1ccccc1)/c1ccccc1`, the “activity, negative = inhibition” value was 24.2% (inactive).

As to `CCOC(=O)c1ccc(I)cc1`, the “activity, negative = inhibition” value is -9.49% (inactive).

`Cc1cc(O)ccc1O`: the “activity, negative = inhibition” value is -105% (inactive).

Take `c1csc(SSc2cccs2)c1`: the Potency was 61.1 µM (active).

Regarding `O=C1c2ccccc2C(=O)c2c(O)c(O)cc(O)c21`, the “activity, negative = inhibition” value is -12.1% (inactive).

On to `CCOC(=O)/C=C/C(=O)OCC`, for which the “activity, negative = inhibition” value is 8.08% (inactive).

Turning to `CCCCCCCC/C=C\CCCCCCCCO`, the “activity, negative = inhibition” value was 7.02% (inactive).

Consider `O=C1Cc2cc(Cl)ccc2N1`, for which the “activity, negative = inhibition” value is 0.694% [at 42.5 µM] (inactive).

On to `CC(=O)OCCN(CCOC(C)=O)c1ccc(N=Nc2ccc([N+](=O)[O-])cc2C#N)cc1`, for which the Potency is 61.1 µM (active).

For `O=c1[nH]c2ccc(Cl)cc2o1`, the “activity, negative = inhibition” value was 5.18% (inactive).

For the compound `CCC(C)COC(C)=O` (stereo unspecified), the “activity, negative = inhibition” value was 3.15% (inactive).

Turning to `C=C(C)[C@@H]1CCC2=CCC[C@@H](C)[C@]2(C)C1`, the “activity, negative = inhibition” value was -12.4% (inactive).

`CC1CC(OC(=O)C(O)c2ccccc2)CC(C)(C)N1C` (stereo unspecified): the “activity, negative = inhibition” value is -6.8% [at 42.5 µM] (inactive).

Turning to `OCCN1CCN(CCCN2c3ccccc3Sc3ccc(Cl)cc32)CC1`, the Potency was 29.8 µM (active).

Take `CCCCCC[C@@H](O)C/C=C\CCCCCCCC(=O)OCC(O)CO` (stereo partly specified): the “activity, negative = inhibition” value was 0.31% (inactive).
